# Screens (PubChem BioAssay)
# Sampled rows, rich in hits. Any-hit rate of the full collection: about 10%.
# PLK1 PBD block = qHTS for Inhibitors of PLK1-PDB (polo-like kinase 1 - polo-box domain): Primary Screen; Plk1 PBD binding of FITC phosphopeptide, fluorescence polarization; actives 2.8% (n = 360,000); Potency, µM, without a hit: max response, negative = inhibition, hits mostly inhibitors; AID 720504, 2013; Serine/threonine-protein kinase PLK1 (Homo sapiens), P53350; also: potency is read from the fitted curve at half-maximal effect; series mostly up to about 57 µM; nearly all actives have a fitted effect of over 65% in size
# Target sequence (P53350 whole entry, looked up, the tested form may be a part): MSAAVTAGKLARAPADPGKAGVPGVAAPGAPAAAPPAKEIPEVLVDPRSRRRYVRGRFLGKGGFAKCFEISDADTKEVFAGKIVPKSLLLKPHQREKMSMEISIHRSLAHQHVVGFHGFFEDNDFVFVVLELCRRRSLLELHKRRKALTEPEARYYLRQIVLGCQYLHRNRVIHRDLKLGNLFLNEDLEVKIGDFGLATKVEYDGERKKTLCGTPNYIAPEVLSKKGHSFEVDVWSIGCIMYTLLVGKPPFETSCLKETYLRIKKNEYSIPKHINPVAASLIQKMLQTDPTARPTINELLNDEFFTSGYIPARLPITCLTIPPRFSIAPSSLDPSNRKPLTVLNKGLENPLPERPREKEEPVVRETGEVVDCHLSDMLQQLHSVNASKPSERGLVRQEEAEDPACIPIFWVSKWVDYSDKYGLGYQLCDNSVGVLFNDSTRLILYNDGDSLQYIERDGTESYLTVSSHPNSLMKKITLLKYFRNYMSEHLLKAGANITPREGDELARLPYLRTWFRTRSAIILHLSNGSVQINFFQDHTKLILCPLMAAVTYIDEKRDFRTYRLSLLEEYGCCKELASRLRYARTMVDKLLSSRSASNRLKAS
# VDR inh = Inhibitors of the vitamin D receptor (VDR): qHTS | Vitamin D3 receptor (Homo sapiens), P11473 | VDR-SRC2-3 peptide fluorescence polarization, 2 h | Potency, µM, for inactives: max response, negative = inhibition, usual class: inhibitors | actives 0.93% (n = 400,000); also: potency is read from the fitted curve at half-maximal effect
#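 FP read-out; VDR + SRC2-3 coactivator peptide; 23 nl compound by pintool; 2 h RT incubation; reagents held at 4 deg C, protected from light.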
# G9a block = qHTS Assay for Inhibitors of Histone Lysine Methyltransferase G9a. Potency, µM (series often up to 102 µM), inactives show top-dose activity, negative = inhibition, actives largely listed as inhibitors. G9a H3K9 monomethylation, AlphaScreen, 2 h. actives 8.8% (n = 350,000). Histone-lysine N-methyltransferase EHMT2 (Homo sapiens), Q96KQ7. AID 504332, 2011; also: potency is read from the fitted curve at half-maximal effect; nearly all actives have a fitted effect of over 75% in size
#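 Signal arises when biotinylated H3K9 peptide, once monomethylated, bridges streptavidin donor and antibody-captured acceptor beads. Enzyme at 20 nM was preincubated 15 min with test compounds; peptide 500 nM and SAM 20 uM then reacted for 2 h.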
# CCT modulator = High-Throughput Screening for Modulators of Cytosolic Chaperonin Activity; purified chaperonin ATPase assay, HTRF ADP detection, 30 min; activity change, % (test concentration not listed), hits read low; actives 0.3% (n = 360,000); in the data active = activity change below about -30%
#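 TRiC (40 or 20 nM final, by batch activity) in 30 mM Tris pH 7.4, 100 mM KCl, 5 mM MgCl2, 1 mM DTT was treated with compound at 76 uM single dose, then 10 uM ATP, 30 min at 37 °C. ADP was read by HTRF Transcreener.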
# Sfp inh = qHTS Assay for Inhibitors of Bacillus subtilis Sfp phosphopantetheinyl transferase (PPTase). 4'-phosphopantetheinyl transferase ffp (Bacillus subtilis), Q9F4F7. Biochemical Sfp PPTase activity, qHTS. Potency, µM, for inactives: largest response in the series, negative = inhibition, usual class: inhibitors. actives 3.5% (n = 310,000). AID 1490, 2009;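 also: the enzyme is Sfp with the accession as filed and its product quenches rhodamine fluorescence; potency is read from the fitted curve at half-maximal effect; 0% = enzyme reaction without inhibitor and -100% = no enzyme wells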
#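 Sfp 15 nM + cpd, 15 min RT; start w/ rhodamine-CoA 5 uM, BHQ-2-YbbR 12.5 uM (final); 50 mM Hepes pH 7.6, 10 mM MgCl2, 0.01% NP-40, 0.01% BSA; read 525/598 nm at 0 and 30 min.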
# Mm-Cpn inhibitor = Inhibitors of TCP-1 ring complex (TRiC) of Methanococcus maripaludis (MmCpn): qHTS; Chaperonin Mm-Cpn (Methanococcus maripaludis); purified Mm-Cpn ATPase, ADP Transcreener TR-FRET; Potency, µM (top dose mostly 76.9 µM), for inactives: top-dose activity, negative = inhibition, hits mostly inhibitors; actives 0.031% (n = 330,000); also: potency is read from the fitted curve at half-maximal effect; nearly all actives have a fitted effect of over 80% in size
#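 Purified archaeal chaperonin (25 nM final) was preincubated with compound for 10 min at 37°C, then ATP (10 uM final) was added for 30 min at 37°C in Tris pH 7.4/KCl/MgCl2/DTT buffer. ADP was quantified by HTRF Transcreener TR-FRET.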
# Sfp PPTase conf = Confirmation qHTS Assay for Inhibitors of Bacillus subtilis Sfp phosphopantetheinyl transferase (PPTase). Potency, µM (top dose mostly 114 µM), without a hit: at the top dose activity change, negative = inhibition, usual class: inhibitors. actives 79% (n = 380). Sfp PPTase enzymatic assay, qHTS titration. shares compounds with Sfp inh;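 also: potency is read from the fitted curve at half-maximal effect; plate controls were uninhibited Sfp reaction for no effect and no enzyme control for full effect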
# Target sequence (Q9F4F7 whole entry, looked up): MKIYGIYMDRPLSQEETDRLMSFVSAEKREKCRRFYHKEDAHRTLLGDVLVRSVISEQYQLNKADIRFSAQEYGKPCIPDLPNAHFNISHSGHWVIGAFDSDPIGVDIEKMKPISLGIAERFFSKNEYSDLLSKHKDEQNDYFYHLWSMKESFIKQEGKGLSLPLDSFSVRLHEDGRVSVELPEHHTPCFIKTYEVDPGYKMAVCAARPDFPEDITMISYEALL
# Sfp gel assay = Gel-Based Assay for Inhibitors of Bacillus subtilis Sfp phosphopantetheinyl transferase (PPTase). shares compounds with Sfp inh. purified Sfp, gel-based phosphopantetheinylation read-out. Potency, µM, hits mostly inhibitors. actives 20% (n = 210);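 active = potency below 100 µM; inconclusive = dose-dependent response but potency above 100 µM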;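 also: band intensities scaled against SCH202676 control wells before curve fitting; potency is an IC50 for inhibitors of Sfp transfer activity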
# Numbers without * were called inactive; i = inactive; u = inconclusive; x = no result shown; ! = not active in a repeat; [ ] = dose if it differs, or a comment. Unless noted, calls follow the shape of the dose curve; as a rule, active = well fitted curve in the direction sought with a large enough effect; inconclusive = small, poorly fitted or top-dose-only effect, or another doubt; inactive = no such curve, though single readings can be large; an effect the other way counts as inactive or inconclusive. Unless noted, % is scaled to controls: 0 for no effect and ±100 for the full control effect.
SMILES,PLK1 PBD block,VDR inh,G9a block,CCT modulator,Sfp inh,Mm-Cpn inhibitor,Sfp PPTase conf,Sfp gel assay
CCOc1ccc2nc(NC(=O)CN3CCOCC3)sc2c1,-3.9%,-21.0%,5.3%,2.0,15.6%,-0.8%,x,x
COC(=O)c1ccccc1NC(=O)c1cc2nc(-c3ccc(OC)cc3)cc(C(F)(F)F)n2n1,x,12.7%,13.8%[59 µM],x,x,x,x,x
COc1ccc(NC(=S)Nc2cccc3ccccc23)cc1OC,-22.1%,-17.1%,x,-0.4,-20.7%,-3.6%,x,x
COC(=O)Nc1ccc([N+](=O)[O-])cc1OC,-2.0%,11.3%,14.0%,-1.7,15.5%,0.8%,x,x
CC1CCN(c2nc3ccccc3nc2C(F)(F)F)CC1,x,15.5%,53.2%[59 µM],x,x,x,x,x
COC(=O)c1cc(=O)c(O)c2c(O)c(O)ccc2c1,x,22.4µM*,x,x,31.6µM*,x,9.37µM*,i
CCCOc1ccc(CNC(=O)C(C)n2nc(C)n3c(cc4occc43)c2=O)cc1 (stereo not given),x,8.6%,10.6%[59 µM],x,x,x,x,x
Cc1cc(O)c(C2=Nc3ccccc3SC(c3ccc(Cl)cc3)C2)c(=O)o1 (stereo not given),-25.7%,u,u,-6.7,14.1µM*,-0.3%,52.7µM*,u
CCOc1ccc(C(=O)CC(NCc2cccs2)C(=O)O)cc1 (stereo not given),-27.9%,25.1µM*,25.1µM*,-0.2,11.2µM*,-0.5%,37.3µM*,x
Cc1cc(Cl)ccc1OCC(=O)Nc1c(Cl)ccc2nsnc12,x,4.7%,-35.6%[59 µM],x,x,x,x,x
Cc1sc2nc(SCc3nc(-c4cccs4)no3)n(-c3ccccc3)c(=O)c2c1C,-2.0%,4.8%,-6.8%,-27.6,3.98µM*,0.7%,5.91µM*,i
CCN1CCc2nc(N)sc2C1,4.23µM*,89.1µM*,12.6µM*,-5.1,11.2µM*,-1.4%,11.8µM*,u
CCOc1cc(N2CCOCC2)c(OCC)cc1NC(=O)c1ccccc1C,u,-21.0%,u,1.2,3.9%,-0.4%,x,x
S=C(Nc1ccccn1)c1ccccn1,26.7µM*,-3.2%,u,-0.8,2.82µM*,1.6%,52.7µM*,x
COc1ccc2c(c1)C(=NNc1ccc(C(=O)O)cc1)c1cc(OC)ccc1-2,u,-10.0%,u,0.8,-18.4%,-0.8%,x,x
CCOC(=O)c1c(N2C(=O)CC(Sc3ccccc3C(=O)O)C2=O)sc2c1CCCC2 (stereo not given),0.0%,-6.6%,x,-4.3,3.55µM*,-1.3%,41.8µM*,x
C=CCN1CCc2nc(N)sc2CC1,-21.8%,u,15.8µM*,-2.1,56.2µM*!,2.3%,59.1µM*,u
COC(=O)c1[nH]c2ccccc2c1NC(=O)Oc1ccccc1,u,7.5%,10µM*,-0.6,11.2µM*,-11.2%,u,x
CC1CC(C)CN(CCCCOc2ccc([N+](=O)[O-])cc2)C1 (stereo not given),-11.2%,4.6%,u,-0.2,-4.7%,-0.2%,x,x
CC1=CSC2=NC(=O)/C(=C\c3cccn3-c3ccc([N+](=O)[O-])cc3)C(=N)N12,-3.5%,-13.2%,-19.3%,-0.2,1µM*,7.1%,37.3µM*,i
CCOC(=O)c1[nH]c(C)c(CCC(=O)N2CCN(c3cccc(C)c3C)CC2)c1C,x,19.7%,u,x,x,x,x,x
CN1CCN(C(c2cccnc2)c2ccc3cccnc3c2O)CC1 (stereo not given),18.9µM*,-20.4%,u,0.2,2.82µM*,-0.1%,41.8µM*,x
COC(=O)Oc1nsnc1N1CCOCC1,2.67µM*,-90.7%,2.82µM*,-1.8,12.6µM*,-6.8%,10.5µM*,x
CCCC(NC(=O)c1c(C)noc1C)C12CC3CC(CC(C3)C1)C2 (stereo not given),-2.8%,-14.5%,3.5%,0.0,17.4%,-3.2%,x,x
COc1ccc2c(c1)CC/C(=C/c1cc(OC)c(OC)c(OC)c1)C2=O,-5.7%,-19.8%,-32.2%[59 µM],0.1,u,-1.0%,x,x
SMILES,PLK1 PBD block,VDR inh,G9a block,CCT modulator,Sfp inh,Mm-Cpn inhibitor,Sfp PPTase conf,Sfp gel assay
CCC(=O)N1CCc2cc(S(=O)(=O)NC(Cc3ccccc3)C(=O)Nc3ccc(Cl)cc3)ccc21 (stereo not given),x,0.4%,-5.1%[59 µM],x,x,x,x,x
C=CCNC(=O)CCCOc1ccc(C)cc1,u,8.2%,5.2%[59 µM],0.0,11.6%,-13.3%,x,x
COc1ccc(C2=NN(S(C)(=O)=O)C(c3cccs3)C2)cc1 (stereo not given),-7.1%,-1.1%,x,-0.1,-16.8%,0.5%,x,x
O=C(NCCCN1CCOCC1)c1sc2cc([N+](=O)[O-])ccc2c1Cl,1.06µM*,u,0.891µM*,-0.5,0.891µM*,-3.2%,2.35µM*,x
CN(C)c1ccc(/C=C(\C#N)C(=O)c2ccccc2)cc1,54.8%,-12.7%,9.8%,-1.6,-5.1%,-1.9%,x,x
S=C(Nc1cccc(Cl)c1)Nc1cccc2cnccc12,26.7µM*,70.8µM*,u,0.5,1.41µM*,-0.4%,13.2µM*,u
CC(=O)O[C@@]12CO[C@@H]1C[C@H](O)[C@@]1(C)C(=O)[C@H](O)C3=C(C)[C@@H](OC(=O)C(O)[C@@H](NC(=O)OC(C)(C)C)c4ccccc4)C[C@@](O)([C@@H](OC(=O)c4ccccc4)[C@H]21)C3(C)C (stereo not given in full),x,-8.9%,0.1%[12.7 µM],x,6.31µM*,x,14.8µM*,i
C[C@@](Cc1ccc(O)c(O)c1)(NN)C(=O)O,-21.0%,u,3.16µM*!,-5.0,20µM*!,0.3%,u,6.17µM*
COc1ccc(OC)c(CNC(=O)c2ccc(Sc3ccc(C)cc3)c(N)c2)c1,x,0.7%,-5.1%[59 µM],x,x,x,x,x
Cc1ccc(OCCC(=O)Nc2ccc(S(=O)(=O)Nc3cc(C)nc(C)n3)cc2)cc1,-2.2%,3.9%,-44.9%,-0.2,x,0.1%,x,x
O=C(c1ccc2c(Cl)c3c(nc2c1)CCCC3)N1CCN(c2ccccc2F)CC1,x,-2.2%,u,x,x,x,x,x
